Test results reported in PubChem BioAssay (NCI).
The panel holds about 79,000 compounds, 15% with a hit somewhere; the sample as a whole holds those more often. Calls of active or inactive are those of the source. Rule as the data show it: active = growth inhibition above about 70%; inactive = the rest.

Columns and labels:
[1] = NCI Yeast Anticancer Drug Screen. Data for the wt1 strain (AID 149);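 also: 0% = growth of vehicle-treated wt1 cultures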; conditions: S. cerevisiae wt1 strain (SPY 50644) growth inhibition, active compounds read high
Method in brief: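 The wt1 strain was treated with compounds, and growth was compared with vehicle-treated cultures to give inhibition.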

[2] = NCI Yeast Anticancer Drug Screen. Data for the rad50EPP+ strain (AID 151);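 also: 0% = growth of vehicle-treated control cultures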; conditions: S. cerevisiae rad50 mutant strain, active compounds read high
Method in brief: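 Read-out is yeast growth inhibition relative to vehicle; cells used were the rad50EPP+ strain.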

[3] = NCI Yeast Anticancer Drug Screen. Data for the mgt1 strain (AID 153); conditions: S. cerevisiae mgt1 mutant growth inhibition, active compounds read high
Method in brief: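 Measured: inhibition of mgt1 yeast growth by compound, normalized to vehicle-treated cultures.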

[4] = NCI Yeast Anticancer Drug Screen. Data for the rad50 strain (AID 155);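 also: 0% = growth of vehicle-only cultures of the same strain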; conditions: S. cerevisiae rad50 strain growth inhibition, active compounds read high
Method in brief: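 Cells are treated with compound, grown, and their growth is then scored against vehicle-only cultures of the same repair-deficient yeast strain.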

[5] = NCI Yeast Anticancer Drug Screen. Data for the mec2-1 strain (AID 157); conditions: S. cerevisiae mec2-1 strain, active compounds read high
Method in brief: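 Using mec2-1 yeast: add compound, measure growth, express inhibition versus vehicle-treated cultures.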

[6] = NCI Yeast Anticancer Drug Screen. Data for the rad14 strain (AID 159);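 also: 0% = growth of vehicle-treated control cultures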; conditions: S. cerevisiae rad14 strain growth inhibition, active compounds read high
Method in brief: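 Readout: yeast growth inhibition, referenced to vehicle-only cultures. Strain bears a defined alteration in DNA damage repair.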

[7] = NCI Yeast Anticancer Drug Screen. Data for the sgs1 mgt1 strain (AID 161);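 also: 0% = growth of cultures given vehicle only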; conditions: S. cerevisiae sgs1 mgt1 strain, active compounds read high
Method in brief: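 This yeast growth screen uses a strain with defined DNA-repair lesions; compound-treated growth is compared with vehicle-treated growth.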

[8] = NCI Yeast Anticancer Drug Screen. Data for the CLN2oe strain (AID 163);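 also: 0% = growth of vehicle-only control cultures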; conditions: S. cerevisiae CLN2oe strain, active compounds read high
Method in brief: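 Whole-cell yeast growth assay. A strain engineered for altered cell-cycle control received compound, and inhibition relative to vehicle-treated cultures was recorded.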

[9] = NCI Yeast Anticancer Drug Screen. Data for the cln2 rad14 strain (AID 165);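 also: 0% = growth equal to vehicle treated cultures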; conditions: S. cerevisiae cln2 rad14 strain, active compounds read high
Method in brief: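 Yeast strain cln2 rad14, bearing defects in cell cycle control and DNA repair, serves as the test system; values reflect growth inhibition compared with vehicle.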

[10] = NCI Yeast Anticancer Drug Screen. Data for the bub3 strain (AID 167); conditions: S. cerevisiae bub3 mutant strain, active compounds read high
Method in brief: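 Part of a panel of yeast mutants defective in DNA damage repair or cell cycle regulation. Each strain is grown with compound, and inhibition is calculated relative to solvent-treated cultures.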

[11] = NCI Yeast Anticancer Drug Screen. Data for the wt2 strain (AID 169);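 also: 0% = growth of vehicle-treated yeast cultures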; conditions: S. cerevisiae wt2 strain growth inhibition, active compounds read high
Method in brief: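 Treated yeast vs. vehicle-treated yeast: growth inhibition determined.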

[12] = NCI Yeast Anticancer Drug Screen. Data for the sgs1 strain (AID 173);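 also: 0% = growth of vehicle-only control cultures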; conditions: S. cerevisiae sgs1 mutant, active compounds read high
Method in brief: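 A genetically defined yeast mutant is incubated with the test compound, and its growth is compared to that of the same strain given vehicle.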

[13] = NCI Yeast Anticancer Drug Screen. Data for the mlh1 rad18 strain (AID 175); conditions: S. cerevisiae mlh1 rad18 strain growth inhibition, active compounds read high
Method in brief: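 Steps: expose repair-defective yeast to compound; measure growth; express inhibition against vehicle-treated controls.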

[14] = NCI Yeast Anticancer Drug Screen. Data for the rad18 strain (AID 177); conditions: S. cerevisiae rad18 mutant growth inhibition, active compounds read high
Method in brief: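 Measured value is growth inhibition of a yeast strain bearing a DNA repair alteration, referenced to vehicle-treated cells.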

[15] = NCI Yeast Anticancer Drug Screen. Data for the mlh1 strain (AID 171);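 also: 0% = growth of vehicle-treated control cultures of the same strain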; conditions: S. cerevisiae mlh1 strain growth inhibition, active compounds read high
Method in brief: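 A yeast strain with a defined genetic lesion serves as the test organism. Cultures receive compound or vehicle, and growth is measured.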

[16] = at 5.0 µM (retest, dose inferred, filed as 0.5)
[17] = at 50.0 µM (retest, dose inferred, filed as 5.0)

Measured: growth inhibition

Cc1nc2ccc(NCCN(C)C)c3c(=O)c4ccccc4n1c23
inactive: [1]; at 1.2 µM 26% | [1]; at 3.7 µM 25% | [1]; at 11.0 µM 37% | [1]; at 33.0 µM 31% | [1]; at 100.0 µM 26% | [2]; at 1.2 µM 26% | [2]; at 3.7 µM 11% | [2]; at 11.0 µM 40% | [2]; at 33.0 µM 55% | [2]; at 100.0 µM 65% | [3]; at 1.2 µM 27% | [3]; at 3.7 µM 31% | [3]; at 11.0 µM 33% | [3]; at 33.0 µM 27% | [3]; at 100.0 µM 38% | [4]; at 1.2 µM 43% | [4]; at 3.7 µM 50% | [4]; [16] 28% | [4]; at 50.0 µM -1.8% | [5]; at 1.2 µM 25% | [5]; at 3.7 µM 30% | [5]; [16] 16% | [5]; at 11.0 µM 41% | [5]; at 33.0 µM 42% | [5]; [17] 25% | [5]; at 50.0 µM 6.95% | [5]; at 100.0 µM 37% | [6]; at 1.2 µM 6% | [6]; at 3.7 µM 11% | [6]; at 11.0 µM 6% | [6]; at 33.0 µM 12% | [6]; at 100.0 µM 20% | [7]; [16] 1% | [7]; [17] 15% | [7]; at 50.0 µM -6.05% | [8]; at 1.2 µM 5% | [8]; at 3.7 µM 22% | [8]; at 11.0 µM 20% | [8]; at 33.0 µM -2% | [8]; at 100.0 µM 19% | [9]; [16] 10% | [9]; [17] 25% | [9]; at 50.0 µM 10.2% | [10]; at 1.2 µM 5% | [10]; at 3.7 µM 4% | [10]; [16] -10% | [10]; at 11.0 µM 9% | [10]; at 33.0 µM 11% | [10]; [17] 21% | [10]; at 50.0 µM -2.7% | [10]; at 100.0 µM 9% | [11]; at 1.2 µM -32% | [11]; at 3.7 µM -38% | [11]; at 11.0 µM -43% | [11]; at 33.0 µM -39% | [11]; at 100.0 µM -19% | [12]; at 1.2 µM 23% | [12]; at 3.7 µM 33% | [12]; at 11.0 µM 24% | [12]; at 33.0 µM 24% | [12]; at 100.0 µM 35% | [13]; [16] 11% | [13]; [17] 43% | [14]; at 1.2 µM 8% | [14]; at 3.7 µM 23% | [14]; at 11.0 µM 29% | [14]; at 33.0 µM 39% | [14]; at 100.0 µM 51%
active: [4]; at 11.0 µM 75% | [4]; at 33.0 µM 89% | [4]; [17] 79% | [4]; at 100.0 µM 92% | [13]; at 50.0 µM 78.9%

COc1ccc(C(=O)NCCN(C)C)c2nc3ccccc3cc12
inactive: [1]; at 1.2 µM -11% | [1]; at 3.7 µM 21% | [1]; at 11.0 µM -2% | [1]; at 33.0 µM -6% | [1]; at 100.0 µM 39% | [2]; at 1.2 µM 13% | [2]; at 3.7 µM 46% | [2]; at 11.0 µM 63% | [3]; at 1.2 µM 7% | [3]; at 3.7 µM 19% | [3]; at 11.0 µM 14% | [3]; at 33.0 µM 17% | [3]; at 100.0 µM 67% | [4]; at 1.2 µM 45% | [5]; at 1.2 µM 18% | [5]; at 3.7 µM 17% | [5]; [16] 14% | [5]; at 11.0 µM 18% | [5]; at 33.0 µM 30% | [5]; [17] 59% | [6]; at 1.2 µM 7% | [6]; at 3.7 µM 3% | [6]; at 11.0 µM -9% | [6]; at 33.0 µM 10% | [6]; at 100.0 µM 57% | [7]; [16] 18% | [7]; [17] 39% | [7]; at 50.0 µM 30.6% | [8]; at 1.2 µM 29% | [8]; at 3.7 µM 26% | [8]; at 11.0 µM 29% | [8]; at 33.0 µM 41% | [9]; [16] 17% | [9]; [17] 25% | [9]; at 50.0 µM 10.7% | [10]; at 1.2 µM 12% | [10]; at 3.7 µM 11% | [10]; [16] 22% | [10]; at 11.0 µM 9% | [10]; at 33.0 µM 9% | [10]; [17] 36% | [10]; at 50.0 µM -31.9% | [10]; at 100.0 µM 41% | [11]; at 1.2 µM -16% | [11]; at 3.7 µM -8% | [11]; at 11.0 µM -15% | [11]; at 33.0 µM -8% | [15]; at 1.2 µM 26% | [15]; at 3.7 µM 23% | [15]; at 11.0 µM 18% | [15]; at 33.0 µM 29% | [13]; [16] 19% | [13]; [17] 64% | [13]; at 50.0 µM 19.6% | [14]; at 1.2 µM 19% | [14]; at 3.7 µM 17% | [14]; at 11.0 µM 11% | [14]; at 33.0 µM -5% | [14]; at 100.0 µM 66%
active: [2]; at 33.0 µM 90% | [2]; at 100.0 µM 96% | [4]; at 3.7 µM 77% | [4]; [16] 73% | [4]; at 11.0 µM 93% | [4]; at 33.0 µM 95% | [4]; [17] 95% | [4]; at 50.0 µM 82.5% | [4]; at 100.0 µM 94% | [5]; at 50.0 µM 71.2% | [5]; at 100.0 µM 80% | [8]; at 100.0 µM 73% | [11]; at 100.0 µM 90% | [15]; at 100.0 µM 75%
